# Laboratory results reported in PubChem BioAssay (EPA / NIEHS).
# “And” between values parts separate entries of the source, which are not always exact repeats. Equal values may be shown once. Records with an inconclusive call do not appear. Where a structure was tested more than once in an assay, its records may differ in their call. The source made the active and inactive calls. Rule for the calls, unless noted: active = hit-call score of the fitted dose curve at least 0.9, where 1 is the maximum; inactive = score below 0.9.
# Experiments:
# [1] = target: Nuclear respiratory factor 1 (Homo sapiens) (UniProt Q16656); assay: ATG_NRF1_CIS: Attagene CIS-FACTORIAL HepG2 Assay for human Nuclear Respiratory Factor 1 (NRF1) Orphan Gene (AID 2282987); conditions: HepG2 NRF1 cis-element reporter, Attagene multiplex; actives raise or lower the signal
# Outline: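 Reporter mRNA induction or loss in HepG2 cells after 24 h dosing; cis-regulated reporter constructs report endogenous transcription-factor activity. Quantified by RT-PCR/capillary electrophoresis fluorescence, DMSO-referenced.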
# [2] = ATG_NFI_CIS: Attagene CIS-FACTORIAL HepG2 Assay for human Nuclear Factor I (NFI) (AID 2282989); conditions: HepG2 cis-regulatory reporter, NFI response element transcription; actives raise or lower the signal
# Outline: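 After transient transfection of HepG2 with cis-promoter reporter constructs and 24 h dosing, RNA is reverse-transcribed, amplified, 6-FAM end-labelled and HpaI-digested before capillary analysis. Bidirectional curve fitting against DMSO.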
# [3] = target: Myc proto-oncogene protein (Homo sapiens) (UniProt P01106); assay: ATG_Myc_CIS: Attagene CIS-FACTORIAL HepG2 Assay for human Myelocytomatosis (Myc) Proto-Oncogene Transcription Factor (AID 2282990); conditions: HepG2, Attagene cis-reporter transcription factor activity; actives raise or lower the signal
# Outline: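 Multiplexed cis-reporter transcription in HepG2 cells after 24 h chemical treatment. Reporter mRNA measured by RT-PCR and capillary electrophoresis fluorescence; activity fitted bidirectionally against DMSO control.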
# [4] = ATG_NF_kB_CIS: Attagene CIS-FACTORIAL HepG2 Assay for human Nuclear Factor Kappa B (NF-kB) (AID 2282991); conditions: HepG2 Attagene cis-factorial NF-kB reporter mRNA; actives raise or lower the signal
# Outline: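 DMSO served as negative control and baseline for bidirectional curve fitting. Transiently transfected HepG2 cells were dosed for 24 h, then reporter transcripts were measured by RT-PCR with capillary electrophoresis detection.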
# [5] = ATG_NRF2_ARE_CIS: Attagene CIS-FACTORIAL HepG2 Assay for human Nuclear Factor Erythroid 2 Related Factor 2 (NFR2) response to Antioxidant Response Elements (ARE) (AID 2282992); conditions: HepG2 Attagene ARE/NRF2 reporter, transcription factor activity; actives raise or lower the signal
# Outline: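 Fluorescence intensity of reporter-specific cDNA fragments, separated by capillary electrophoresis, reflects mRNA induction in transfected HepG2 cells at 24 h. Activity is fitted bidirectionally, DMSO serving as baseline.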
# [6] = ATG_Oct_MLP_CIS: Attagene CIS-FACTORIAL HepG2 Assay for human Octamer-Binding Transcription Factor (Oct) (AID 2282993); conditions: HepG2 Attagene cis-factorial Oct reporter, mRNA; actives raise or lower the signal
# Outline: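 Cells of the HepG2 line express promoter-controlled reporter sequences whose mRNA levels, after 24 h treatment, are measured by RT-PCR and capillary electrophoresis. Increases and decreases are scored relative to DMSO.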
# [7] = target: Cellular tumor antigen p53 (Homo sapiens) (UniProt P04637); assay: ATG_p53_CIS: Attagene CIS-FACTORIAL HepG2 Assay for human p53 Transcription Factor (AID 2282994); conditions: HepG2 p53 cis-element reporter, Attagene mRNA; actives raise or lower the signal
# Outline: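 Transiently transfected HepG2 (multiple cis reporter transcription units); exposure 24 h; reporter RNA via RT-PCR, 6-FAM extension, 2 h HpaI digest at 37 C, CE detection; DMSO baseline.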
# [8] = BSK_3C_uPAR: BioMAP Diversity Plus: 3C Assay for Urokinase-type plasminogen activator receptor (uPAR) Biomarker Activity (AID 2282998); conditions: BioMAP 3C HUVEC, uPAR biomarker ELISA; actives raise or lower the signal
# Outline: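 Endothelial primary cells of human umbilical vein origin received test chemical; 24 h later uPAR was assayed by ELISA. Fitting was bidirectional, DMSO as negative control.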
# [9] = BSK_4H_Eotaxin3: BioMAP Diversity Plus: 4H Assay for Eotaxin 3 Biomarker Activity (AID 2283000); conditions: primary human endothelial cells (HUVEC); actives raise or lower the signal;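 for outcome: CCL26 protein level quantified by ELISA in parallel with SRB cytotoxicity check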
# Outline: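 Eotaxin-3 (CCL26) levels were measured by ELISA in HUVEC primary cultures 24 h post-dosing. Gain or loss of signal was fitted in both directions, with DMSO serving as baseline and negative control.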
# [10] = target: human Peroxisome Proliferator-activated Receptor delta (PPARd), PPARD (gene 5467) (UniProt Q03181); assay: ATG_PPARd_TRANS: Attagene TRANS-FACTORIAL HepG2 Assay for human Peroxisome Proliferator-activated Receptor delta (PPARd) (AID 2283002; active = hit-call score of the fitted dose curve at least 0.9, where 1 is the maximum)
# Outline: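 Multiplexed trans-activation format: HepG2 liver cells expressing exogenous NR-Gal4 chimeras and GAL4-UAS reporters were exposed for 24 h. Reporter mRNA was detected by RT-PCR with capillary electrophoresis fluorescence; activity fitted as gain of signal relative to DMSO.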
# [11] = read-out: Intercellular Adhesion Molecule 1 (ICAM1), ICAM1 (gene 3383); assay: BSK_3C_ICAM1: BioMAP Diversity Plus: 3C Assay for Intercellular Adhesion Molecule 1 (ICAM1) Biomarker Activity (AID 2283003); conditions: primary human endothelial cells (HUVEC); actives raise or lower the signal
# Outline: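 ELISA read-out of ICAM-1; HUVEC (primary human), 3C system, 24 h post-dosing; bidirectional fit vs DMSO baseline.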
# [12] = target: human Retinoic Acid Receptor beta (RARb), RARB (gene 5915) (UniProt P10826); assay: ATG_RARb_TRANS: Attagene TRANS-FACTORIAL HepG2 Assay for human Retinoic Acid Receptor beta (AID 2283004; active = hit-call score of the fitted dose curve at least 0.9, where 1 is the maximum)
# Outline: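 HepG2 cells were transiently transfected with GAL4-UAS reporter units that report activity of exogenous chimeric NR-Gal4 proteins, then exposed to compound for 24 h. Reporter mRNA was quantified by RT-PCR with capillary electrophoresis fluorescence, as gain of signal over DMSO.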
# [13] = target: Retinoic acid receptor alpha (Homo sapiens) (UniProt P10276); assay: ATG_RARa_TRANS: Attagene TRANS-FACTORIAL HepG2 Assay for human Retinoic Acid Receptor alpha (RARa) (AID 2283005; active = hit-call score of the fitted dose curve at least 0.9, where 1 is the maximum)
# Outline: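 HepG2 cells transiently transfected with multiple reporter units expressing chimeric RARα-GAL4 fusion, with GAL4-UAS-driven reporters. After 24 h compound exposure, reporter mRNA induction quantified by RT-PCR and capillary electrophoresis with fluorescent labeling; gain-of-signal fitted relative to DMSO control.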
# [14] = BSK_3C_Proliferation: Cell Proliferation Assessment in the BioMAP Diversity Plus: 3C Assay (AID 2283006); conditions: primary human endothelial cells (HUVEC);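 for AC50: potency may reflect either rise or fall in cell number versus DMSO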
# Outline: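 HUVEC, sub-confluent; 48 h chemical exposure; 10% TCA fix, 0.1% SRB stain, A560 total protein. Gain or loss of signal fitted both directions vs DMSO control.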
# [15] = target: Peroxisome proliferator-activated receptor gamma (Homo sapiens) (UniProt P37231); assay: ATG_PPARg_TRANS: Attagene TRANS-FACTORIAL HepG2 Assay for human Peroxisome Proliferator-activated Receptor-gamma (PPARg) (AID 2283007; active = hit-call score of the fitted dose curve at least 0.9, where 1 is the maximum)
# Outline: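 Chimeric NR-Gal4 transactivation is measured in transiently transfected HepG2 cells by reporter mRNA induction at 24 h. Detection uses RT-PCR with fluorescent labelling and capillary electrophoresis; DMSO defines baseline.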
# [16] = target: Nuclear receptor subfamily 1 group I member 2 (Homo sapiens) (UniProt O75469); assay: ATG_PXR_TRANS: Attagene TRANS-FACTORIAL HepG2 Assay for human Pregnane X Receptor (PXR) (AID 2283008; active = hit-call score of the fitted dose curve at least 0.9, where 1 is the maximum)
# Outline: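 Transient HepG2 transfectants carrying multiplexed reporter transcription units; PXR activity read through a Gal4 chimera. 24 h exposure. RT-PCR/CE fluorescence; upward curve fit referenced to DMSO.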
# [17] = BSK_3C_TissueFactor: BioMAP Diversity Plus: 3C Assay for Tissue Factor Biomarker Activity (AID 2282997); conditions: BioMAP 3C HUVEC, tissue factor biomarker readout; actives raise or lower the signal
# Outline: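 Tissue Factor measured by ELISA, 24 h after treatment of primary HUVEC in the BioMAP 3C setting.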
# [18] = BSK_3C_VCAM1: BioMAP Diversity Plus: 3C Assay for Vascular cell adhesion molecule 1 (VCAM1) Biomarker Activity (AID 2282999); conditions: BioMAP 3C HUVEC, VCAM1 ELISA, cytokine-stimulated; actives raise or lower the signal
# Outline: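 Vascular primary endothelium (human umbilical vein) was exposed to chemicals and assayed 24 h later. VCAM-1 levels came from ELISA, with DMSO serving as baseline for bidirectional fitting.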
# [19] = target: human Peroxisome Proliferator-activated Receptor alpha (PPARa), PPARA (gene 5465) (UniProt Q07869); assay: ATG_PPARa_TRANS: Attagene TRANS-FACTORIAL HepG2 Assay for human Peroxisome Proliferator-activated Receptor alpha (PPARa) (AID 2283001; active = hit-call score of the fitted dose curve at least 0.9, where 1 is the maximum;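 for AC50: potency for gain of reporter signal over DMSO so agonist or activator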)
# Outline: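 Exposure: 24 h, transiently transfected HepG2 cells. Endpoint: GAL4-UAS reporter mRNA, RT-PCR with capillary electrophoresis fluorescence. Baseline: DMSO; increases fitted.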
# [20] = target: human Retinoic Acid Receptor gamma (RARg), RARG (gene 5916) (UniProt P13631); assay: ATG_RARg_TRANS: Attagene TRANS-FACTORIAL HepG2 Assay for human Retinoic Acid Receptor gamma (RARg) (AID 2283009; active = hit-call score of the fitted dose curve at least 0.9, where 1 is the maximum)
# Outline: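 Readout: reporter transcript levels via RT-PCR, 6-FAM primer-extension labelling, HpaI digestion and capillary electrophoresis. Cells: HepG2 carrying transfected RARg-GAL4 chimera plus UAS reporter set. Dosing 24 h; DMSO negative control.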
# Chain of Nuclear respiratory factor 1 (Homo sapiens) (Q16656 whole entry, looked up): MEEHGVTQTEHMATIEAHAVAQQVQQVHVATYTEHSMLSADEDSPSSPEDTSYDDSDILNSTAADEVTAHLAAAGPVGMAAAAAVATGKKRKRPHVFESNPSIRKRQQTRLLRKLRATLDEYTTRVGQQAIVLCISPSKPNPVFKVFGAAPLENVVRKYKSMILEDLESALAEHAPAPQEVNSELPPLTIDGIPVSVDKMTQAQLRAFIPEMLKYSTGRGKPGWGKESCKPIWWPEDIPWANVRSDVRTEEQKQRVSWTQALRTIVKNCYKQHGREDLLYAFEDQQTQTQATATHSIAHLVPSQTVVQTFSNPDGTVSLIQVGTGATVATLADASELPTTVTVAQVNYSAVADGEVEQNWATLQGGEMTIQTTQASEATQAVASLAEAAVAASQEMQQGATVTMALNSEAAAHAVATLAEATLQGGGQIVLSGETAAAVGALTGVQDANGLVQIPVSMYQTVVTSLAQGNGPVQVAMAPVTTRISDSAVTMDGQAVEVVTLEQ
# Chain of Myc proto-oncogene protein (Homo sapiens) (P01106 whole entry, looked up): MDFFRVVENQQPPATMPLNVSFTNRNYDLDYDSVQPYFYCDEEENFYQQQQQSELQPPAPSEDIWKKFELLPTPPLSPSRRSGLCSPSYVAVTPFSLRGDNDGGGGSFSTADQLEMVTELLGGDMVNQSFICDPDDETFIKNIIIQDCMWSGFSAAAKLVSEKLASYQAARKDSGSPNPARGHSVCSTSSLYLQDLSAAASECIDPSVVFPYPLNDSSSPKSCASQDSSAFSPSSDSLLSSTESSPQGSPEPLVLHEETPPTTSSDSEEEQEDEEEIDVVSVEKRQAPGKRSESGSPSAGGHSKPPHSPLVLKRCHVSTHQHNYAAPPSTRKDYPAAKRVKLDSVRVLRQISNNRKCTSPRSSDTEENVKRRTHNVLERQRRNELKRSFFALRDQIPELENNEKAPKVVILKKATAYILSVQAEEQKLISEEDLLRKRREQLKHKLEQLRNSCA
# Chain of human Retinoic Acid Receptor beta (RARb), RARB (gene 5915) (P10826 whole entry, looked up, the tested form may be a part): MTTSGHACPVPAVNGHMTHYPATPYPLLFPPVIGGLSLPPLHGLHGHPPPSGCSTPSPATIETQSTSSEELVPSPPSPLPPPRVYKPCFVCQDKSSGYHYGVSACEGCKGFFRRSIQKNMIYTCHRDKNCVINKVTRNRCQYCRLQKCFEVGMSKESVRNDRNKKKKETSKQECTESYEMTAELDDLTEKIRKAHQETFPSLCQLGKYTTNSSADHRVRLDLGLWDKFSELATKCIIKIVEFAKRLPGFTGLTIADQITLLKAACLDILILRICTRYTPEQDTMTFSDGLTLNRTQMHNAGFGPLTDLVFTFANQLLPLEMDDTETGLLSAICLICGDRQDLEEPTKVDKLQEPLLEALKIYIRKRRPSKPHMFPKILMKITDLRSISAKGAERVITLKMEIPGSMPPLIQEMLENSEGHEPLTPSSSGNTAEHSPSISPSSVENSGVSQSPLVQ
# Chain of Retinoic acid receptor alpha (Homo sapiens) (P10276 whole entry, looked up, the tested form may be a part): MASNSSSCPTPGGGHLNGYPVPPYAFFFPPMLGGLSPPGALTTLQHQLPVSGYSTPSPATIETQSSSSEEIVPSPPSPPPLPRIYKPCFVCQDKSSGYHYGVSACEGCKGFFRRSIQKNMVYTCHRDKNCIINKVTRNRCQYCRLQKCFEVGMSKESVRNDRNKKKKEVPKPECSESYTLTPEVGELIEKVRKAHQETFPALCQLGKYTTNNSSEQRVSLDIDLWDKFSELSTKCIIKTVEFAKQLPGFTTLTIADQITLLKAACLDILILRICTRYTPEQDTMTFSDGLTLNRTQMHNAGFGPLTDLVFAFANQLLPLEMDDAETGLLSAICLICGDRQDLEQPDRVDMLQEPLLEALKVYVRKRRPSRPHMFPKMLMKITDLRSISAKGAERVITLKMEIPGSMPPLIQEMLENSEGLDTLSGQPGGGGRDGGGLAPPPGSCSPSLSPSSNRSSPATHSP
# Chain of human Peroxisome Proliferator-activated Receptor alpha (PPARa), PPARA (gene 5465) (Q07869 whole entry, looked up, the tested form may be a part): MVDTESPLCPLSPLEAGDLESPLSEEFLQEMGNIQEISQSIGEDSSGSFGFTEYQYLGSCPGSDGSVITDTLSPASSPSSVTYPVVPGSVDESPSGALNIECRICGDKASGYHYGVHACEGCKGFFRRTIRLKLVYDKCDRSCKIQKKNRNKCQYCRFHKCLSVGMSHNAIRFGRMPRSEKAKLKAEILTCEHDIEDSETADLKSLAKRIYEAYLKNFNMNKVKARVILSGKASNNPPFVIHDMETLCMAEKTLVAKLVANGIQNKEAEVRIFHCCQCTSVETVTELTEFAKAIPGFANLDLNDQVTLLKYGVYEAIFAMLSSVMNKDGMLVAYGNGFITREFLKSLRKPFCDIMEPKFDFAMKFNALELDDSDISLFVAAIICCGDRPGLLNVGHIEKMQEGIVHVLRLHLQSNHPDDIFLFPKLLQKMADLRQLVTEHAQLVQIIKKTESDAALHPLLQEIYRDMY
# Chain of Cellular tumor antigen p53 (Homo sapiens) (P04637 whole entry, looked up): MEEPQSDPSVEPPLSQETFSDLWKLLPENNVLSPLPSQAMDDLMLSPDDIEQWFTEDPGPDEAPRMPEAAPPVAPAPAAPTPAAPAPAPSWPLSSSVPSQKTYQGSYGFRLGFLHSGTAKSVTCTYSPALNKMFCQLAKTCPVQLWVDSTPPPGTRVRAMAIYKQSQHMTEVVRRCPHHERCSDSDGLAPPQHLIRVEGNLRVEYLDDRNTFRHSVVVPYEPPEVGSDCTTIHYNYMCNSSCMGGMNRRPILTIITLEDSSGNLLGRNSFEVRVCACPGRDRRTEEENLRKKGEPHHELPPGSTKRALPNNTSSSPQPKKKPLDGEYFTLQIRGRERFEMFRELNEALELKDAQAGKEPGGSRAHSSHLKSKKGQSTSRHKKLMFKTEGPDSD
# Chain of human Retinoic Acid Receptor gamma (RARg), RARG (gene 5916) (P13631 whole entry, looked up, the tested form may be a part): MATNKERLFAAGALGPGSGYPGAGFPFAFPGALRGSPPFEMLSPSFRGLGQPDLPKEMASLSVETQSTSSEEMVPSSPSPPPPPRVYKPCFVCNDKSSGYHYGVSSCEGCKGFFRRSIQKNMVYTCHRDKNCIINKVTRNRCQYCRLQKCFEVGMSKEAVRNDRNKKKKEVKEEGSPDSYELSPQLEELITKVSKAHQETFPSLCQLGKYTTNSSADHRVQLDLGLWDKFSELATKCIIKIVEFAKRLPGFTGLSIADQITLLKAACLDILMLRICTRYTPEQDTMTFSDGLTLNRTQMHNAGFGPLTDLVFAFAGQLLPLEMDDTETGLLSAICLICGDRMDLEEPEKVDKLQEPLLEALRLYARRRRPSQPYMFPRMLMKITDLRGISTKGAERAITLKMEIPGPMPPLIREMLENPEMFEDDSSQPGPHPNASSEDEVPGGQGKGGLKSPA
# Chain of human Peroxisome Proliferator-activated Receptor delta (PPARd), PPARD (gene 5467) (Q03181 whole entry, looked up, the tested form may be a part): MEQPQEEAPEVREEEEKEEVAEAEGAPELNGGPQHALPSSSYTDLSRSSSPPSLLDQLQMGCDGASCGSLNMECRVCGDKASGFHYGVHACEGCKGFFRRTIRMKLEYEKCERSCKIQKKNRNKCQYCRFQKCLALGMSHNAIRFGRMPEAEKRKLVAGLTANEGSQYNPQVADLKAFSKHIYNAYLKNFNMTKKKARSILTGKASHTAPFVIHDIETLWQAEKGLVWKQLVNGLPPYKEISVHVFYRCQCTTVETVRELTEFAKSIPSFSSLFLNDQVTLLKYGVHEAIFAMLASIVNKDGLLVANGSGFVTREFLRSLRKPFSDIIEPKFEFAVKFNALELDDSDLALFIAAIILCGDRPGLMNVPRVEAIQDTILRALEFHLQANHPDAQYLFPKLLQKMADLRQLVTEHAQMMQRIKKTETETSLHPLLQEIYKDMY
# Chain of Nuclear receptor subfamily 1 group I member 2 (Homo sapiens) (O75469 whole entry, looked up, the tested form may be a part): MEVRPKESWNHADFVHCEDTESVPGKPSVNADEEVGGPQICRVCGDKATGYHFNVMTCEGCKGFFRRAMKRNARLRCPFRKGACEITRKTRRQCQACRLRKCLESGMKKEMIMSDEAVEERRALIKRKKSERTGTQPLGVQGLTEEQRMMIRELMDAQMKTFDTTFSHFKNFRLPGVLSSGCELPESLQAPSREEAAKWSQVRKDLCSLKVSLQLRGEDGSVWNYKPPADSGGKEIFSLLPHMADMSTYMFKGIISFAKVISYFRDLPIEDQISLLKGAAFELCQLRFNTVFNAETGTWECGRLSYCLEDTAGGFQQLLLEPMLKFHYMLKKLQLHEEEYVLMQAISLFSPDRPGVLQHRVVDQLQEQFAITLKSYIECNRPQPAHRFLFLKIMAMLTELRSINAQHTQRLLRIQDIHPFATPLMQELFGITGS
# Chain of Peroxisome proliferator-activated receptor gamma (Homo sapiens) (P37231 whole entry, looked up, the tested form may be a part): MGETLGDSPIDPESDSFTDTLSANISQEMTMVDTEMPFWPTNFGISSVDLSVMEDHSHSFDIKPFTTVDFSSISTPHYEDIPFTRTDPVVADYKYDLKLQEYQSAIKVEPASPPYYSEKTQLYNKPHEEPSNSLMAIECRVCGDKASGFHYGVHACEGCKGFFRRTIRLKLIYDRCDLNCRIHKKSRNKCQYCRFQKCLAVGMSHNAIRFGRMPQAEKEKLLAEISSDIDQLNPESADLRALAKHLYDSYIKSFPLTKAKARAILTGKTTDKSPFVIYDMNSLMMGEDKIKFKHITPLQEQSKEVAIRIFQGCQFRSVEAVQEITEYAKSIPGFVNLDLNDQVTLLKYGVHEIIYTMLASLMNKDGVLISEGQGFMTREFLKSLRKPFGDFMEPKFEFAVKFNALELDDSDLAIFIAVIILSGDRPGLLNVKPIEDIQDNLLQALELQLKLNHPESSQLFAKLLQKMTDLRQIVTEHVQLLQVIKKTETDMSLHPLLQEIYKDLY
smiles,measurement,setting,value
OCC(F)(F)C(F)(F)C(F)(F)C(F)(F)C(F)(F)C(F)F,outcome,[1],inactive
same,outcome,[2],inactive
same,outcome,[3],inactive
same,outcome,[4],inactive
same,outcome,[5],inactive
same,outcome,[6],inactive
same,outcome,[7],inactive
same,outcome,[8],inactive
same,outcome,[9],inactive
same,outcome,[10],inactive
same,outcome,[11],inactive
same,outcome,[12],inactive
same,outcome,[13],inactive
same,outcome,[14],inactive
same,outcome,[15],inactive
same,outcome,[16],inactive
FC(F)(F)C(F)(F)C(F)(F)C(F)(F)C(F)(F)C(F)(F)C(F)(F)C(F)(F)CCS,outcome,[1],inactive
same,outcome,[2],inactive
same,outcome,[3],inactive
same,outcome,[4],inactive
same,outcome,[5],inactive
same,outcome,[6],inactive
same,outcome,[7],inactive
same,outcome,[17],inactive
same,outcome,[8],inactive
same,outcome,[18],inactive
same,outcome,[9],inactive
same,outcome,[19],inactive
same,outcome,[11],inactive
same,outcome,[14],inactive
O=S(=O)(O)C(F)(F)C(F)(F)C(F)(F)C(F)(F)C(F)(F)C(F)(F)C(F)(F)F,outcome,[1],inactive
same,outcome,[2],inactive
same,outcome,[3],inactive
same,outcome,[4],inactive
same,AC50,[5],42.6 µM (active) and 30.3 µM (active)
same,outcome,[6],inactive
same,outcome,[7],inactive
same,outcome,[17],inactive
same,outcome,[8],inactive
same,outcome,[9],inactive
same,AC50,[19],21.7 µM (active) and 24.7 µM (active)
same,outcome,[11],inactive
same,outcome,[12],inactive
same,outcome,[13],inactive
same,outcome,[14],inactive
same,AC50,[15],33.4 µM (active) and 33.2 µM (active)
same,AC50,[16],33.5 µM (active)
same,outcome,[16],inactive
same,outcome,[20],inactive
O=P(O)(O)OCCC(F)(F)C(F)(F)C(F)(F)C(F)(F)C(F)(F)C(F)(F)F,outcome,[1],inactive
same,outcome,[2],inactive
same,outcome,[3],inactive
same,outcome,[4],inactive
same,outcome,[5],inactive
same,outcome,[6],inactive
same,outcome,[7],inactive
same,outcome,[17],inactive
same,outcome,[8],inactive
same,outcome,[18],inactive
same,outcome,[9],inactive
same,outcome,[10],inactive
same,outcome,[11],inactive
same,outcome,[16],inactive
CC(=O)Nc1ccc(N=Nc2cc(C)ccc2O)cc1,AC50,[1],27.1 µM (active)
same,outcome,[2],inactive
same,outcome,[3],inactive
same,outcome,[4],inactive
same,AC50,[5],1.42 µM (active)
same,outcome,[6],inactive
same,outcome,[7],inactive
same,outcome,[8],inactive
same,AC50,[9],20 µM (active)
same,outcome,[19],inactive
same,outcome,[11],inactive
same,AC50,[14],4.08 µM (active)
same,AC50,[15],32.3 µM (active)
same,AC50,[16],14.1 µM (active)
same,outcome,[20],inactive
CCO[Si](CCC(F)(F)C(F)(F)C(F)(F)C(F)(F)C(F)(F)C(F)(F)F)(OCC)OCC,outcome,[1],inactive
same,outcome,[2],inactive
same,outcome,[3],inactive
same,outcome,[4],inactive
same,outcome,[5],inactive
same,outcome,[6],inactive
same,outcome,[7],inactive
same,outcome,[17],inactive
same,outcome,[8],inactive
same,outcome,[9],inactive
same,outcome,[19],inactive
same,outcome,[10],inactive
same,outcome,[11],inactive
same,outcome,[14],inactive
same,outcome,[15],inactive
same,outcome,[16],inactive
same,outcome,[20],inactive
FC(F)(F)C(F)(F)C(F)(F)C(F)(F)CCI,outcome,[1],inactive
same,outcome,[2],inactive
same,outcome,[3],inactive
same,outcome,[4],inactive
same,AC50,[5],79.7 µM (active)
same,outcome,[5],inactive
same,outcome,[7],inactive
same,outcome,[17],inactive
same,outcome,[8],inactive
same,outcome,[18],inactive
same,AC50,[9],10.6 µM (active)
same,outcome,[9],inactive
same,outcome,[19],inactive
same,outcome,[10],inactive
same,outcome,[11],inactive
same,outcome,[13],inactive
same,outcome,[14],inactive
same,AC50,[15],36.9 µM (active)
same,outcome,[15],inactive
same,outcome,[16],inactive
same,outcome,[20],inactive
